Measured values from PubChem BioAssay (Tox21).
Records with an inconclusive call do not appear. Activity calls are given as the source filed them. Unless noted, calls come from the whole dose curve; as a rule, active = well fitted curve in the direction sought with a large enough effect in the repeat runs; inconclusive = weak or mixed curves; inactive = no such curve, though single readings can be large; an effect the other way counts as inactive or inconclusive.

Tests used:
[1] = qHTS assay to identify small molecule antagonists of the estrogen related receptor signaling pathway with the pleiotropic PPARgamma coactivator (PGC) from Tox21 10K library - cell viability counter screen (AID 1224840; active = well fitted cell-killing curve with a large enough effect in the repeat runs, not every such curve was filed as active; note: nearly all actives have a fitted effect of over 40% in size)
Method in brief: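 Compounds in DMSO, alongside positive and negative controls, were pinned onto PGC/ERR cells (2,000 per well). Exposure lasted 17.5 hours at 37 C, followed by a 30-minute CellTiter-Fluor incubation and fluorescence reading.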

[2] = qHTS assay to identify small molecule agonists of the estrogen related receptor signaling pathway with the pleiotropic PPARgamma coactivator (PGC) from Tox21 10K library (AID 1224842); note: nearly all actives have a fitted effect of over 15% in size
Method in brief: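 PGC/ERR reporter cells (NTP line) were seeded 2,000 per well, rested 6 h at 37 C/5% CO2, then pin-dosed with compounds in DMSO for 18 h at 37 C; luciferase read by One-Glo luminescence after 30 min at room temperature.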

[3] = qHTS assay to identify small molecule agonists of the hypoxia (HIF-1) signaling pathway - cell viability counter screen (AID 1224844; calls by dose curve; note: nearly all actives have a fitted effect of over 50% in size)
Method in brief: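 Luminescent ATP content (CellTiter-Glo, 30 min, room temperature) served as the viability measure in HRE-bla ME-180 cells exposed to compounds for 17 hrs in low-serum medium (0.5% dialyzed FBS).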

[4] = qHTS assay to identify small molecule agonists of H2AX (AID 1224845; active = well fitted activation curve with a large enough effect in the signal ratio in the repeat runs, not every such curve was filed as active; the % refers to the signal ratio)
Method in brief: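 Wild-type CHO-K1 cells plated overnight, then exposed 3 hr at 37C to compounds at 15 concentrations (0.76% DMSO). Lysed, then HTRF anti-pH2AX(S139)-cryptate/anti-H2AX-d2 detection after 24 hr at room temperature; emissions 665 and 620 nm.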

[5] = qHTS assay to identify small molecule agonists of the hypoxia (HIF-1) signaling pathway (AID 1224846; active = well fitted activation curve with a large enough effect in the signal ratio in the repeat runs, not every such curve was filed as active; the % refers to the signal ratio)
Method in brief: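 Measured by blue/green FRET after loading CCF4-AM: beta-lactamase expressed from a hypoxia response element in ME-180 cells. Test agents were delivered in DMSO and left 17 hrs; cells had been plated 5 hrs earlier in low-serum (0.5% dialyzed FBS) medium.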

[6] = qHTS assay to identify small molecule agonists of H2AX - cell viability counter screen (AID 1224847; calls by dose curve; note: top concentration of the series differs between compounds; nearly all actives have a fitted effect of over 30% in size)
Method in brief: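 Counter-screen for viability: CellTiter-Glo ATP luminescence read after 3 h compound treatment (15-point titration, 0.76% DMSO final) of CHO-K1 cells at 37C, with 30 min room-temperature reagent incubation.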

[7] = qHTS assay to identify small molecule antagonists of the estrogen related receptor (ERR) signaling pathway from Tox21 library (AID 1224848); note: nearly all actives have a fitted effect of over 50% in size
Method in brief: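 Cells: ERR line, 2,000/well; 6 h preincubation 37 C/5% CO2. Cpd in DMSO via pin tool; 18 h, 37 C. ONE-Glo, 30 min RT, luminescence.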

[8] = qHTS assay to identify small molecule agonists of the estrogen related receptor (ERR) signaling pathway from Tox21 library (AID 1224849; calls by dose curve; note: nearly all actives have a fitted effect of over 15% in size)
Method in brief: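 We plated ERR reporter cells, waited 6 h, added compounds in DMSO by pin tool and incubated them 18 h at 37 C. ONE-Glo was then added and luminescence read after 30 min.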

[9] = qHTS RealTime-Glo MT Cell Viability Assay in HepG2 cells - 24 hour (AID 1224867); note: nearly all actives have a fitted effect of over 50% in size
Method in brief: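 Tox21 10K library screened in qHTS format on HepG2 cells carrying RealTime-Glo reagents. Compounds were added after a 5 h preincubation, and the luminescent signal from continuous culture was measured repeatedly during 40 h treatment.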

[10] = qHTS RealTime-Glo MT Cell Viability Assay in HEK293 cells - 32 hour (AID 1224868); note: top concentration of the series differs between compounds; nearly all actives have a fitted effect of over 50% in size
Method in brief: (§1)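 Luminescence generated by NanoLuc from substrate produced by living HEK293 cells served as the viability signal. Each value reflects the reading at its stated time point during continuous 40 h compound exposure at 37 C.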

[11] = A CellTox Green Cytotoxicity Assay to monitor cytotoxicity in HEK293 cells - 0 hour (AID 1224869); note: nearly all actives have a fitted effect of over 50% in size
Method in brief: (§2)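 Each value comes from one timepoint of a single continuous run in which HEK293 cells with CellTox Green were exposed to compound for up to 40 h at 37 C, dye fluorescence rising with cell death.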

[12] = qHTS RealTime-Glo MT Cell Viability Assay in HepG2 cells - 40 hour (AID 1224870); note: nearly all actives have a fitted effect of over 50% in size
Method in brief: (§3)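 HepG2 cells mixed with RealTime-Glo MT reagents (NanoLuc plus cell-permeant prosubstrate) were seeded at 600 cells/well, incubated 5 h at 37 C/5% CO2, then pinned with compounds in DMSO; nonlytic luminescence tracked viability during 40 h treatment.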

[13] = A CellTox Green Cytotoxicity Assay to monitor cytotoxicity in HEK293 cells - 40 hour (AID 1224871); note: nearly all actives have a fitted effect of over 45% in size
Method in brief: as §2

[14] = qHTS RealTime-Glo MT Cell Viability Assay in HEK293 cells - 16 hour (AID 1224872)
Method in brief: as §1

[15] = qHTS RealTime-Glo MT Cell Viability Assay in HepG2 cells - 8 hour (AID 1224873); note: nearly all actives have a fitted effect of over 55% in size
Method in brief: as §3

[16] = qHTS RealTime-Glo MT Cell Viability Assay in HEK293 cells - 40 hour (AID 1224874); details: RealTime-Glo luminescence; max response: stronger effect = lower value; note: nearly all actives have a fitted effect of over 50% in size
Method in brief: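 qHTS format; HEK293 cells with NanoLuc/prosubstrate reagent, 37 C/5% CO2 for 5 h pre-dosing; compounds 23 nL in DMSO; luminescence at each time point reflects viable cells.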

[17] = A CellTox Green Cytotoxicity Assay to monitor cytotoxicity in HEK293 cells - 24 hour (AID 1224875); note: series mostly up to about 77 µM; nearly all actives have a fitted effect of over 45% in size
Method in brief: as §2

[18] = qHTS assay to identify small molecule antagonists of the estrogen related receptor signaling pathway with the pleiotropic PPARgamma coactivator (PGC) from Tox21 10K library (AID 1224841; call rule not given here)
Method in brief: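 Compound exposure ran 18 hours at 37 C in PGC/ERR cells (2,000/well) that had first rested 6 hours in a 37 C/5% CO2 incubator. Luciferase activity was then detected with One-Glo after a 30-minute room-temperature step.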

[19] = biological target: Thyrotropin receptor (Homo sapiens) (UniProt P16473); assay: qHTS assay to identify small molecule agonists of the thyroid stimulating hormone receptor (TSHR) signaling pathway (AID 1224843; calls by dose curve; note: nearly all actives have a fitted effect of over 45% in size)
Chain of Thyrotropin receptor (Homo sapiens) (P16473 whole entry, looked up): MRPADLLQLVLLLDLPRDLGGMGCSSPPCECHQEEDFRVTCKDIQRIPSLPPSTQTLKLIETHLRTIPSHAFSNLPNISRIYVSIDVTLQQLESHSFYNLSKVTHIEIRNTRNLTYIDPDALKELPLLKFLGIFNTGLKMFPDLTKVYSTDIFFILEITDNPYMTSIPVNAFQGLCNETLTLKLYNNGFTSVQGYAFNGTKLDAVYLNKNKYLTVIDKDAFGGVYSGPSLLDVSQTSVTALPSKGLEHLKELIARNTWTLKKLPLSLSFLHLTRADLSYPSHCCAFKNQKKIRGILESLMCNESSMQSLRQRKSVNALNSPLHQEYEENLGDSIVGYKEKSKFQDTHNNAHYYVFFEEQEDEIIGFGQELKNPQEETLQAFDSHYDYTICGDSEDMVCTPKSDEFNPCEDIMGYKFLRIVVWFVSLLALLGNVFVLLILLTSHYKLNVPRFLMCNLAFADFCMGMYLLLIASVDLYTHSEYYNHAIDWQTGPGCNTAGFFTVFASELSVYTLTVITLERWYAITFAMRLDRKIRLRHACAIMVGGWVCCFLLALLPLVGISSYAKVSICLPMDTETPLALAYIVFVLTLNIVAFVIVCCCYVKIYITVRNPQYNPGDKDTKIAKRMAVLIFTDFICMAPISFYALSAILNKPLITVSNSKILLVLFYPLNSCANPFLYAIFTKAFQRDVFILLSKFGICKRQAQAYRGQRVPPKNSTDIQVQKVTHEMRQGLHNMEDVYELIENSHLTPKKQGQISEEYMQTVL
Method in brief: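 TSHR-expressing HEK293 cells (800 per well) were exposed to compounds for 30 min at room temperature. cAMP was then detected by HTRF competition with cAMP-d2 and anti-cAMP cryptate, read after 1 h at room temperature. Fifteen concentrations, triplicate.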
% is set by controls: 0 for no effect and ±100 for the full control effect.

Cc1ccccc1C
inactive: outcome [1] | outcome [2] | outcome [3] | outcome [4] | outcome [5] | Potency [6] | Potency [7] | outcome [8] | outcome [9] | Potency [10] | Potency [11] | outcome [12] | Potency [13] | Potency [14] | outcome [15] | max response [16] 13.2% | Potency [17]

Oc1ccccc1Cc1ccccc1O
inactive: outcome [1] | Potency [18] | outcome [2] | outcome [3] | outcome [4] | outcome [5] | Potency [7] | outcome [8] | outcome [9] | Potency [11] | outcome [12] | Potency [13] | outcome [15] | Potency [17]

CCC(C)(CCC(C)C)C(=O)[O-].CCC(C)(CCC(C)C)C(=O)[O-].[Zn+2] (centres undefined)
inactive: outcome [1] | Potency [18] | outcome [2] | outcome [3] | outcome [4] | outcome [5] | outcome [8] | Potency [10] | Potency [11] | outcome [12] | Potency [13] | Potency [14] | outcome [15] | max response [16] 0.868% | Potency [17]

C=CCOCC(CO)(COCC=C)COCC=C
inactive: outcome [1] | outcome [2] | outcome [19] | outcome [3] | outcome [4] | outcome [5] | Potency [6] | Potency [7] | outcome [8] | outcome [9] | Potency [10] | Potency [11] | outcome [12] | Potency [13] | Potency [14] | outcome [15] | max response [16] 0.319% | Potency [17]
